Source: PubChem BioAssay AID1159580 (chemical genetic matrix, 2015)
Where “and” joins values, the source holds several entries; their conditions need not be identical. Equal entries are not always repeated. Out of some 5,500 compounds screened, about 2,000 (36%) were called active. Inconclusive results (about 18%) are left out. Rule as the data show it: active = normalized growth mostly below about 0.91 (no sharp cut-off); inconclusive = no clear call, values can overlap the other calls; inactive = mostly above about 0.92. Some of the results follow.

Assay: chemical genetic growth profiling, strain panel (AID 1159580);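 also: tested at 20 µM; growth read once vehicle control cultures reached saturation at 30 °C; 1 = growth at the plate median or of vehicle wells; lower values mean less growth of the strain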
Details: S. cerevisiae deletion strains, growth OD

Measured: normalized growth

CCCCC(=O)N(Cc1ccc(-c2ccccc2-c2nn[nH]n2)cc1)[C@H](C(=O)O)C(C)C
inactive: locus YAL013W, strain DEP1, stronger effect = lower value 0.992 | locus YAL021C, strain ccr4, stronger effect = lower value 0.974 | locus YAL026C, strain drs2, stronger effect = lower value 0.982 | locus YAL030W, strain snc1, stronger effect = lower value 0.993 | locus YBL061C, strain skt5, stronger effect = lower value 0.994 | locus YBR009C, strain hhf1, stronger effect = lower value 0.986 | locus YBR021W, strain FUR4, stronger effect = lower value 0.993 | locus YBR023C, strain chs3, stronger effect = lower value 1 | locus YBR171W, strain sec66, stronger effect = lower value 0.986 | locus YBR229C, strain ROT2, stronger effect = lower value 1 | locus YBR231C, strain swc5, stronger effect = lower value 1.01 | locus YBR279W, strain paf1, stronger effect = lower value 1 | locus YCL011C, strain gbp2, stronger effect = lower value 0.981 | locus YCL016C, strain dcc1, stronger effect = lower value 0.98 | locus YCL029C, strain bik1, stronger effect = lower value 0.962 | locus YCL061C, strain MRC1, stronger effect = lower value 0.971 | locus YCL069W, strain vba3, stronger effect = lower value 0.99 | locus YCR088W, strain abp1, stronger effect = lower value 0.99 | locus YDL005C, strain med2, stronger effect = lower value 1 | locus YDL035C, strain GPR1, stronger effect = lower value 0.987 | locus YDL040C, strain nat1, stronger effect = lower value 0.992 | locus YDL074C, strain BRE1, stronger effect = lower value 1 | locus YDL101C, strain DUN1, stronger effect = lower value 0.988 | locus YDL134C, strain PPH21, stronger effect = lower value 1.01 | locus YDL185W, strain tfp1, stronger effect = lower value 0.932 | locus YDL192W, strain arf1, stronger effect = lower value 0.972 | locus YDR001C, strain nth1, stronger effect = lower value 0.974 | locus YDR069C, strain doa4, stronger effect = lower value 0.993 | locus YDR101C, strain arx1, stronger effect = lower value 0.995 | locus YDR137W, strain rgp1, stronger effect = lower value 0.969 | locus YDR150W, strain NUM1, stronger effect = lower value 0.972 | locus YDR159W, strain sac3, stronger effect = lower value 0.946 | locus YDR162C, strain NBP2, stronger effect = lower value 0.982 | locus YDR195W, strain ref2 1 | locus YDR297W, strain sur2, stronger effect = lower value 0.994 | locus YDR318W, strain mcm21, stronger effect = lower value 0.979 | locus YDR334W, strain swr1, stronger effect = lower value 0.987 | locus YDR335W, strain msn5, stronger effect = lower value 0.994 | locus YDR388W, stronger effect = lower value 0.989 | locus YDR392W, strain spt3, stronger effect = lower value 0.979 | locus YDR502C, strain sam2, stronger effect = lower value 0.98 | locus YEL003W, strain gim4, stronger effect = lower value 0.968 | locus YEL037C, strain rad23, stronger effect = lower value 0.987 | locus YEL061C, strain CIN8 (second series), stronger effect = lower value 0.976 | locus YEL061C, strain CIN8, stronger effect = lower value 0.985 | locus YER015W, strain faa2, stronger effect = lower value 1.01 | locus YER016W, strain bim1, stronger effect = lower value 0.999 | locus YER110C, stronger effect = lower value 0.973 | locus YER111C, strain swi4, stronger effect = lower value 0.986 | locus YER155C, strain BEM2 (second series), stronger effect = lower value 1.03 | locus YER155C, strain BEM2, stronger effect = lower value 0.994 | locus YER167W, strain BCK2, stronger effect = lower value 0.954 | locus YFR010W, strain ubp6, stronger effect = lower value 0.995 | locus YGL078C, strain dbp3, stronger effect = lower value 0.97 | locus YGL086W, strain mad1, stronger effect = lower value 0.971 | locus YGL167C, strain pmr1, stronger effect = lower value 0.999 | locus YGL173C, strain kem1, stronger effect = lower value 1 | locus YGL227W, strain vid30, stronger effect = lower value 0.985 | locus YGL240W, strain doc1, stronger effect = lower value 1.01 | locus YGL248W, strain PDE1, stronger effect = lower value 0.991 | locus YGL253W, strain hxk2, stronger effect = lower value 0.986 | locus YGR078C, strain PAC10, stronger effect = lower value 0.988 | locus YGR135W, strain pre9, stronger effect = lower value 0.982 | locus YGR229C, strain SMI1, stronger effect = lower value 0.969 | locus YGR252W, strain gcn5, stronger effect = lower value 1.1 | locus YHR013C, strain ard1, stronger effect = lower value 1 | locus YHR027C, strain rpn1, stronger effect = lower value 0.994 | locus YHR030C, strain SLT2, stronger effect = lower value 0.984 and 0.959 | locus YHR079C, strain IRE1 (second series), stronger effect = lower value 0.978 | locus YHR079C, strain IRE1, stronger effect = lower value 0.955 | locus YHR094C, strain hxt1, stronger effect = lower value 0.972 | locus YHR129C, strain ARP1, stronger effect = lower value 0.999 | locus YHR142W, strain chs7, stronger effect = lower value 0.96 | locus YHR200W, strain rpn10, stronger effect = lower value 0.974 | locus YIL066C, strain RNR3, stronger effect = lower value 0.991 | locus YIL073C, strain SPO22, stronger effect = lower value 0.887 | locus YIL125W, strain kgd1, stronger effect = lower value 0.954 | locus YIR030C, strain dcg1, stronger effect = lower value 0.991 | locus YJL092W, strain hpr5, stronger effect = lower value 0.986 | locus YJL095W, strain BCK1 (second series), stronger effect = lower value 0.996 | locus YJL095W, strain BCK1, stronger effect = lower value 0.992 and 0.987 | locus YJL115W, strain asf1, stronger effect = lower value 0.971 | locus YJL129C, strain trk1, stronger effect = lower value 1.01 | locus YJL134W, strain LCB3, stronger effect = lower value 0.992 | locus YJL154C, strain vps35, stronger effect = lower value 0.986 | locus YJL164C, strain tpk1, stronger effect = lower value 0.988 | locus YJL166W, strain qcr8, stronger effect = lower value 0.999 | locus YJL168C, strain set2, stronger effect = lower value 0.984 | locus YJL187C, strain SWE1 (second series), stronger effect = lower value 0.983 | locus YJL187C, strain SWE1, stronger effect = lower value 0.99 | locus YJR043C, strain POL32, stronger effect = lower value 0.979
